Here are results for 33 molecules from PubChem BioAssay.

Molecules are shown by their SMILES. Unmarked numbers belong to inactive results. Calls of active or inactive are those of the source. Rule as the data show it, unless noted: active = inhibition above about 28%; inactive = the rest.

One may read the inhibition as the change of the read-out against control, counted positive when it falls.

A short description of test [1]: StAR promoter reporter inhibitors, counter-screen for LRH-1 inverse agonist project, cell-based, luminescence, high throughput (AID 651611). The settings on record: StAR promoter luciferase reporter counterscreen, at 3.6 µM, hits give high values. A general note: The purpose of a counterscreen is to sort out artefacts and off-target activity.
The target in test [2] is Nuclear receptor subfamily 5 group A member 2 (Homo sapiens) (UniProt O00482). Kind of test: NR5A2 activity suppression in reporter cells – cell-based, luminescence, confirmation (AID 651613; in the data active = inhibition above about 42%;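 also: HEK293T cells co-transfected with LRH-1 and StAR promoter luciferase reporter; 0% = vehicle wells and 100% = parental cells lacking receptor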). The settings on record: cell-based LRH-1 luciferase reporter, inverse agonism; at 3.6 µM; hits give high values. Background: Reporter assays use an easily measured gene product as a stand-in for the process of interest.

The target of test [3] is Steroidogenic factor 1 (Homo sapiens) (UniProt Q13285). The experiment in a line: inverse agonism at SF1 nuclear receptor – cell-based, luminescence, high throughput, counter-screen for LRH-1 inverse agonist project (AID 651614; in the data active = inhibition above about 44%;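 also: cells cotransfected with StAR promoter reporter and SF1 expression vector; 0% = vehicle on cells with receptor and 100% = vehicle on cells lacking receptor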). The settings on record: cell-based SF1 luciferase reporter, at 3.6 µM, hits give high values.
Test [4] is described as follows: compounds suppressing VP16-driven luciferase signal – cell-based, luminescence, high throughput, counter-screen for LRH-1 inverse agonist project (AID 651615; in the data active = inhibition above about 33%). The following applies: Gal4-VP16 luciferase reporter cells, at 3.6 µM, hits give high values.

Nuclear receptor subfamily 5 group A member 2 (Homo sapiens), sequence (O00482 whole entry, looked up): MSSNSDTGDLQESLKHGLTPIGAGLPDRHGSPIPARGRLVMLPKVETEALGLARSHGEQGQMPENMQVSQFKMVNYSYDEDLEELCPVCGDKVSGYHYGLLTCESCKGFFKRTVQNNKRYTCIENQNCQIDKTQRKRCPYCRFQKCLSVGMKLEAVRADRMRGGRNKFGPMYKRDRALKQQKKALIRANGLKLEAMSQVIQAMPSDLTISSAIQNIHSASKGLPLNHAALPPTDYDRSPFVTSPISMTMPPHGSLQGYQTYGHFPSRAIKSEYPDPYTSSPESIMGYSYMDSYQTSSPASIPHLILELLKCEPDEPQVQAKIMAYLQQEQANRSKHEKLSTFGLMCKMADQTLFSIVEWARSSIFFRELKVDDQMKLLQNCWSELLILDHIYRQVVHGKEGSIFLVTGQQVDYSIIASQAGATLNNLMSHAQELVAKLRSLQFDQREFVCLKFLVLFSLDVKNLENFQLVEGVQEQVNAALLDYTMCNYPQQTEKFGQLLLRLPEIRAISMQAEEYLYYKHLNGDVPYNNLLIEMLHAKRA
Steroidogenic factor 1 (Homo sapiens), sequence (Q13285 whole entry, looked up, the tested form may be a part): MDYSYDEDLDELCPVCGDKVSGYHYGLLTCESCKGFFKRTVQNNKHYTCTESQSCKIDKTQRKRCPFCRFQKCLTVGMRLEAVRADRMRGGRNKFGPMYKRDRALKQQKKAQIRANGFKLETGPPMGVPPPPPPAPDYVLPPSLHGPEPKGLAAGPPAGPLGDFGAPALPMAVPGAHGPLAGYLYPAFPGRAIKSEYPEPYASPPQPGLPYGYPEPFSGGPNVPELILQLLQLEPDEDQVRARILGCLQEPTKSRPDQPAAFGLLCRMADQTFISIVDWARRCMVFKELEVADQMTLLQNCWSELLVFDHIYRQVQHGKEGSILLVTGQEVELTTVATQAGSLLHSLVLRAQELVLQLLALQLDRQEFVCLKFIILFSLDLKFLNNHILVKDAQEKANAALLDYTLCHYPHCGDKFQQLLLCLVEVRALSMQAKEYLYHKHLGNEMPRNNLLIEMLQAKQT

Take `O=C(NCc1cccnc1)c1cccn2c(=O)c3sccc3nc12`: the inhibition was 17.9% in test [1], 34.3% in test [2], 31.3% in test [3] and 1.7% in test [4].

On to `COc1ccc(-c2cc3nc(-c4ccccc4)cc(N4CCN(C(C)=O)CC4)n3n2)cc1`, for which the inhibition was 32.4% (active) in test [1], 31.1% in test [2], 39.3% in test [3] and -11.9% in test [4].

As for `Cc1nnc(SCC(=O)Nc2ccc(Br)cc2)n(N)c1=O`, the inhibition in test [1] was 6.5%; in test [2], 44.3% (active); in test [3], 32.1%; in test [4], -5.1%.

Take `Cc1ccc(NC(=O)CN2CCC(NC(=O)C3CCCCC3)CC2)c(Br)c1`: the inhibition was 11.8% in test [1], 34% in test [2], 44.9% (active) in test [3] and 7.56% in test [4].

As to `COc1ccc(NC(=O)CSc2nc(N)c(-c3ccccc3)c(=O)[nH]2)cc1`, the inhibition was 9.25% in test [1], 63.2% (active) in test [2], 57.5% (active) in test [3] and -7.75% in test [4].

Turning to `COc1ccc(NC(=O)COC(=O)Cc2c[nH]c3ccccc23)cc1Cl`, the inhibition in test [1] is 18.2%; in test [2] it was 40.9%; in test [3], 42.5%; in test [4], -6.87%.

Regarding `O=C(COC(=O)c1ccc(Br)cc1)Nc1ccccc1Br`, the inhibition is 9% in test [1], 50.5% (active) in test [2], 50.1% (active) in test [3] and 1.81% in test [4].

With `CC(=O)Nc1ncc(Cc2cc(Cl)ccc2Cl)s1`, the inhibition in test [1] is 11.1%; in test [2], 50.2% (active); in test [3] it was 46.7% (active); in test [4], 2.54%.

Consider `Cc1onc(NC(=O)c2ccc([N+](=O)[O-])o2)c1Br`, for which the inhibition in test [1] was 4.26%; in test [2] it was 64.9% (active); in test [3], 58.4% (active); in test [4], -9.49%.

For `CCOc1ccc(CCNC(=O)COC(=O)CCC(=O)c2cccs2)cc1OCC`, the inhibition is -0.72% in test [1], 45.3% (active) in test [2], 51% (active) in test [3] and -6.57% in test [4].

`CCOc1ccc(C(=O)c2cc([N+](=O)[O-])ccc2Cl)cc1`: the inhibition is 12.6% in test [1], 42.3% (active) in test [2], 39.5% in test [3] and -1.79% in test [4].

Regarding `Cc1ccc2c(c1)Oc1ccc(NC(=O)CCl)cc1C(=O)N2`, the inhibition was 61.7% (active) in test [1], 68.3% (active) in test [2], 75.6% (active) in test [3] and 16.8% in test [4].

As for `O=C(CSc1ncn[nH]1)Nc1ccc(Cl)c(Cl)c1`, the inhibition in test [1] was 18.4%; in test [2], 45.2% (active); in test [3] it was 39%; in test [4] it was 20.6%.

As to `Cc1cccc(OCC(=O)Nc2ccncc2)c1C`, the inhibition in test [1] is 6.9%; in test [2], 60% (active); in test [3], 61.9% (active); in test [4], 36.1% (active).

For `Cc1ccc(C(=O)Nc2sc3c(c2C(=O)O)CCCCC3)o1`, the inhibition in test [1] was 12.2%; in test [2] it was 34.3%; in test [3], 69.9% (active); in test [4] it was 45.4% (active).

For the molecule `COCCNc1ccc([N+](=O)[O-])cc1C(=O)NC1CCCc2ccccc21` (configuration not stated), the inhibition in test [1] was 4.6%; in test [2], 54.7% (active); in test [3], 53.5% (active); in test [4], 12.8%.

As to `Cc1ccc[n+](CC(=O)Nc2ccc([N+](=O)[O-])cc2)c1`, the inhibition was 12.6% in test [1], 63.1% (active) in test [2], 57% (active) in test [3] and -13.3% in test [4].

`Cc1ccc(NC(=O)[C@H](Cc2c[nH]c3ccccc23)NC(=O)[C@@H]2Cc3ccccc3CN2)c(C)c1`: the inhibition is 78.4% (active) in test [1], 3.94% in test [2], 71.4% (active) in test [3] and 77.5% (active) in test [4].

Consider `Cc1ccnc2nc(C(=O)OCC(=O)Nc3ccc([N+](=O)[O-])cc3Br)nn12`, for which the inhibition in test [1] is 9.71%; in test [2], 38.9%; in test [3] it was 32.1%; in test [4] it was -0.95%.

As for `O=S(=O)(c1ccc(-c2csc(Nc3ccc(F)cc3)n2)cc1)N1CCCC1`, the inhibition was 15.5% in test [1], 66.7% (active) in test [2], 56.4% (active) in test [3] and 35.4% (active) in test [4].

For `CCn1c(SCC(=O)Nc2ccc(N3CCOCC3)cc2)nnc1-c1ccco1`, the inhibition in test [1] was 3.02%; in test [2], 58% (active); in test [3], 47.3% (active); in test [4], 10.2%.

For the molecule `CC(=O)N1CCN(c2ccccc2NC(=O)c2cc3ccccc3o2)CC1`, the inhibition in test [1] was 9.44%; in test [2], 43.5% (active); in test [3] it was 37.7%; in test [4], 2.75%.

For `CC1SC(C)C(=O)N(CC(=O)Nc2ccc3c(c2)OCO3)C1=O` (configuration not stated), the inhibition in test [1] is 8.81%; in test [2], 49.1% (active); in test [3], 36.9%; in test [4], -7.59%.

`CCOc1ccc(NC(=O)COC(=O)COc2cccc3c2OC(C)(C)C3)cc1`: the inhibition was 1.8% in test [1], 61.5% (active) in test [2], 60.5% (active) in test [3] and -1.47% in test [4].

In the case of `Cc1cc2ncn(/N=C/c3ccc([N+](=O)[O-])o3)c2cc1C`, the inhibition in test [1] is 17.6%; in test [2] it was 69.1% (active); in test [3] it was 68.2% (active); in test [4], -19.6%.

With `COc1cccc(-c2cc(NC=O)c3ncc(-c4ccc(C(C)=O)cc4)n3c2)c1`, the inhibition in test [1] was 45.1% (active); in test [2] it was 65.2% (active); in test [3], 60.1% (active); in test [4], -11.4%.

Turning to `COc1cc(F)c(C2=CC(=O)CC(C)(C)C2)cc1F`, the inhibition in test [1] is -6.98%; in test [2], 43.9% (active); in test [3], 34.5%; in test [4], -13.9%.

As for `O=C(NCc1ccc2c(c1)OCO2)c1cc([N+](=O)[O-])ccc1N1CCCCC1`, the inhibition in test [1] was 44.1% (active); in test [2], 36.2%; in test [3], 47.6% (active); in test [4] it was 30.3%.

On to `O=C(COC(=O)c1ccc(S(=O)(=O)N2CCCC2)cc1)Nc1ccc(N2CCOCC2)cc1`, for which the inhibition in test [1] is 18.1%; in test [2], 48.5% (active); in test [3], 57.4% (active); in test [4], -7.59%.

With `O=C(CSc1cc(Cl)ccc1Cl)Nc1ccc(N2CCOCC2)cc1`, the inhibition is 1.91% in test [1], 63.9% (active) in test [2], 65.3% (active) in test [3] and 3.31% in test [4].

As for `COc1cc2oc(-c3ccc(O)cc3)cc(=O)c2c(O)c1OC`, the inhibition in test [1] was 7%; in test [2] it was 35.9%; in test [3], 32.8%; in test [4] it was -45.5%.

For the molecule `Cc1nc2cc(N3CCCCC3)c(NC(=O)c3cccnc3)cc2c(=O)n1Cc1ccccc1`, the inhibition was 10.7% in test [1], 57.6% (active) in test [2], 57.2% (active) in test [3] and -17% in test [4].

In the case of `COc1ccc(CCn2c(C)cc(C(=O)COC(=O)c3ccc(O)cc3O)c2C)cc1`, the inhibition in test [1] was 5.91%; in test [2], 41.5% (active); in test [3], 28.4%; in test [4], -15%.
